In PubChem BioAssay (Tox21):
Inconclusive results are not listed. Active and inactive are the calls of the source. Calls come from the whole dose curve; as a rule, active = well fitted curve in the direction sought with a large enough effect in the repeat runs; inconclusive = weak or mixed curves; inactive = no such curve, though single readings can be large; an effect the other way counts as inactive or inconclusive.

What was measured:
[1] = qHTS RealTime-Glo MT Cell Viability Assay in HEK293 cells - 0 hour (AID 1224880); note: top concentration of the series differs between compounds; nearly all actives have a fitted effect of over 45% in size
In short: (§1)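 600 cells/well were plated with the nonlytic NanoLuc/prosubstrate reagent, pre-incubated 5 h, then given 23 nL of compound in DMSO. Incubation at 37 C for 40 h, with luminescence from viable-cell-reduced substrate read repeatedly from 0 h.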

[2] = A CellTox Green Cytotoxicity Assay to monitor cytotoxicity in HEK293 cells - 32 hour (AID 1224881); note: nearly all actives have a fitted effect of over 40% in size; note: potency is the fitted concentration of half-maximal effect
In short: (§2)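 HEK293 cells, 600/well, were preincubated 5 hours and then exposed to compounds at 37 C for up to 40 hours. A cell-impermeant cyanine dye staining dead-cell DNA was read by fluorescence at 0, 8, 16, 24, 32 and 40 h time points.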

[3] = A CellTox Green Cytotoxicity Assay to monitor cytotoxicity in HepG2 cells - 0 hour (AID 1224882); note: nearly all actives have a fitted effect of over 35% in size; note: potency is the fitted concentration of half-maximal effect
In short: (§3)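 HepG2 cells, 600/well, preincubated 5 h with CellTox Green dye, then exposed to Tox21 compounds in DMSO at 37 C for up to 40 h. Dead-cell DNA fluorescence read at the indicated time point.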

[4] = A CellTox Green Cytotoxicity Assay to monitor cytotoxicity in HepG2 cells - 32 hour (AID 1224883); note: nearly all actives have a fitted effect of over 50% in size; note: potency is the fitted concentration of half-maximal effect
In short: as §3

[5] = A CellTox Green Cytotoxicity Assay to monitor cytotoxicity in HEK293 cells - 8 hour (AID 1224884); note: nearly all actives have a fitted effect of over 35% in size; note: potency is the fitted concentration of half-maximal effect
In short: as §2

[6] = qHTS RealTime-Glo MT Cell Viability Assay in HepG2 cells - 16 hour (AID 1224885); note: nearly all actives have a fitted effect of over 50% in size
In short: (§4)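 HepG2 suspension premixed with RealTime-Glo reagents is plated at 600 cells per well and left 5 h at 37 C/5% CO2. Compounds in DMSO then go in, and bioluminescence reflecting viable cell number is recorded over 40 h.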

[7] = qHTS RealTime-Glo MT Cell Viability Assay in HEK293 cells - 24 hour (AID 1224886); note: top concentration of the series differs between compounds; nearly all actives have a fitted effect of over 50% in size
In short: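 Reads taken at 0, 8, 16, 24, 32 and 40 h from the same wells. HEK293 cells (600/well) carried RealTime-Glo reagents from seeding, with compound added after a 5 h settle at 37 C.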

[8] = qHTS RealTime-Glo MT Cell Viability Assay in HEK293 cells - 8 hour (AID 1224887); note: top concentration of the series differs between compounds; nearly all actives have a fitted effect of over 50% in size
In short: as §1

[9] = A CellTox Green Cytotoxicity Assay to monitor cytotoxicity in HEK293 cells - 16 hour (AID 1224888); note: nearly all actives have a fitted effect of over 35% in size; note: potency is the fitted concentration of half-maximal effect
In short: as §2

[10] = qHTS RealTime-Glo MT Cell Viability Assay in HepG2 cells - 0 hour (AID 1224889); note: nearly all actives have a fitted effect of over 50% in size
In short: as §4
% is set by controls: 0 for no effect and ±100 for the full control effect.

Nc1ccn(C2CO[C@H](CO)O2)c(=O)n1 (stereo not given in full)
inactive: outcome [1] | outcome [6] | Potency [7] | Potency [8] | Potency [10]
active: Potency [2] 19 µM | Potency [3] 26.8 µM | Potency [4] 5.35 µM | Potency [5] 16.9 µM | Potency [9] 19 µM

CC(C=O)Cc1ccc(C(C)C)cc1 (stereo not given)
inactive: outcome [1] | Potency [2] | Potency [3] | Potency [4] | Potency [5] | outcome [6] | Potency [7] | Potency [8] | Potency [9] | Potency [10]

CCCCCCC(CCCCCCCCCCC(=O)OCC(COC(C)=O)OC(C)=O)OC(C)=O (stereo not given)
inactive: outcome [1] | Potency [2] | Potency [3] | Potency [4] | Potency [5] | outcome [6] | Potency [7] | Potency [8] | Potency [9] | Potency [10]

C=CC(=O)OCCCCCC
inactive: outcome [1] | Potency [2] | Potency [3] | Potency [4] | Potency [5] | outcome [6] | Potency [7] | Potency [8] | Potency [9] | Potency [10]

CCCC(C)C(=O)O (stereo not given)
inactive: outcome [1] | Potency [2] | Potency [3] | Potency [4] | Potency [5] | outcome [6] | Potency [7] | Potency [8] | Potency [9] | Potency [10]

CCn1cc(C(=O)O)c(=O)c2cc(F)c(N3CCN(C)CC3)cc21
inactive: activity change, negative = cytotoxicity [1] 5.85% [at 15.8 µM] | cytotoxicity increase [2] -8.3% [at 15.8 µM] | cytotoxicity [3] -1.13% [at 15.8 µM] | cytotoxicity increase [4] -17.6% [at 15.8 µM] | cytotoxicity increase [5] -3.43% [at 15.8 µM] | activity change, negative = cytotoxic [6] 0.92% [at 15.8 µM] | activity change, negative = cytotoxicity [7] 2.21% [at 15.8 µM] | activity change, negative = cytotoxicity [8] 7.74% [at 15.8 µM] | activity change [9] -0.608% [at 15.8 µM, active compounds read high] | activity change, negative = cytotoxicity [10] 5.05% [at 15.8 µM]

COc1ccc(NC(C)=O)cc1
inactive: outcome [1] | Potency [2] | Potency [3] | Potency [4] | Potency [5] | outcome [6] | Potency [7] | Potency [8] | Potency [9] | Potency [10]

O=C1C(CCS(=O)c2ccccc2)C(=O)N(c2ccccc2)N1c1ccccc1 (stereo not given)
inactive: outcome [1] | Potency [2] | Potency [3] | Potency [4] | Potency [5] | outcome [6] | Potency [7] | Potency [8] | Potency [9] | Potency [10]

O=C(O)/C=C/c1ccc(/C=C/C(=O)O)cc1
inactive: outcome [1] | Potency [2] | Potency [3] | Potency [4] | Potency [5] | outcome [6] | Potency [7] | Potency [8] | Potency [9] | Potency [10]

CC(C)[N+](C)(C)CC(O)COc1cccc2ccccc12 (stereo not given)
inactive: outcome [1] | Potency [2] | Potency [3] | Potency [4] | Potency [5] | outcome [6] | Potency [7] | Potency [8] | Potency [9] | Potency [10]

Nc1cc(N)cc(C(=O)O)c1
inactive: outcome [1] | Potency [2] | Potency [3] | Potency [4] | Potency [5] | outcome [6] | Potency [7] | Potency [8] | Potency [9] | Potency [10]

CC(=O)CCc1ccc(O)cc1
inactive: outcome [1] | Potency [2] | Potency [3] | Potency [4] | Potency [5] | outcome [6] | Potency [7] | Potency [8] | Potency [9] | Potency [10]

O=c1[nH]c2ccccc2c(=O)n1CCCl
inactive: outcome [1] | Potency [2] | Potency [3] | Potency [4] | Potency [5] | outcome [6] | Potency [7] | Potency [8] | Potency [9] | Potency [10]

COc1ccc(N=[N+]([O-])c2ccc(OC)cc2)cc1
inactive: outcome [1] | Potency [2] | Potency [3] | Potency [4] | Potency [5] | outcome [6] | Potency [7] | Potency [8] | Potency [9] | Potency [10]

CO[Si](OC)(OC)OC
inactive: outcome [1] | Potency [2] | Potency [3] | Potency [4] | Potency [5] | outcome [6] | Potency [7] | Potency [8] | Potency [9] | Potency [10]

CC1(C)OC(=O)Nc2ccc(Br)cc21
inactive: outcome [1] | Potency [2] | Potency [3] | Potency [4] | Potency [5] | outcome [6] | Potency [7] | Potency [8] | Potency [9] | Potency [10]

CC(=O)OC(C)(C)C
inactive: outcome [1] | Potency [2] | Potency [3] | Potency [4] | Potency [5] | outcome [6] | Potency [7] | Potency [8] | Potency [9] | Potency [10]

C[C@H](O)C(=O)Nc1c(I)c(C(=O)NC(CO)CO)c(I)c(C(=O)NC(CO)CO)c1I
inactive: outcome [1] | Potency [2] | Potency [3] | Potency [4] | Potency [5] | outcome [6] | Potency [7] | Potency [8] | Potency [9] | Potency [10]

CN(C)C(=O)Nc1ccccc1
inactive: outcome [1] | Potency [2] | Potency [3] | Potency [4] | Potency [5] | outcome [6] | Potency [7] | Potency [8] | Potency [9] | Potency [10]

CC(C)c1ccc2oc3nc(N)c(C(=O)O)cc3c(=O)c2c1
inactive: outcome [1] | Potency [2] | Potency [3] | Potency [4] | Potency [5] | outcome [6] | Potency [7] | Potency [8] | Potency [9] | Potency [10]

O=S(=O)(O)c1ccccc1O
inactive: outcome [1] | Potency [2] | Potency [3] | Potency [4] | Potency [5] | outcome [6] | Potency [7] | Potency [8] | Potency [9] | Potency [10]

O=C1OC(=O)c2cc([N+](=O)[O-])ccc21
inactive: outcome [1] | Potency [2] | Potency [3] | Potency [4] | Potency [5] | outcome [6] | Potency [7] | Potency [8] | Potency [9] | Potency [10]

CC(=O)NC(Cc1ccccc1)C(=O)O (stereo not given)
inactive: outcome [1] | Potency [2] | Potency [3] | Potency [4] | Potency [5] | outcome [6] | Potency [7] | Potency [8] | Potency [9] | Potency [10]
